For 98 molecules, inhibition results are on record in PubChem BioAssay AID485273 (Sanford-Burnham Center for Chemical Genomics, 2010).

As a reminder, the inhibition is the relative decrease from the control value, in per cent.

The whole screen tested about 330,000 compounds, of which about 1,500 (0.45%) were called active. The full list was thinned out, with actives kept by preference. Values without a mark were called inactive. Rule as the data show it: active = inhibition above about 45% (passing the limit was not always enough); inconclusive = no clear call, values can overlap the other calls.

Chain of Ubiquitin-conjugating enzyme E2 N (Homo sapiens) (P61088 whole entry, looked up): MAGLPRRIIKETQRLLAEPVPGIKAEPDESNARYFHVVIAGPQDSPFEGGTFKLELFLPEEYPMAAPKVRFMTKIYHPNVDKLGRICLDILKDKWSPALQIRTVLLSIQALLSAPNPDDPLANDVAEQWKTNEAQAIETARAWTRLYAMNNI

This test addresses Ubiquitin-conjugating enzyme E2 N (Homo sapiens) (UniProt P61088). The experiment in a line: blockers of UBC13 ubiquitin chain synthesis – biochemical, TR-FRET, uHTS, primary screen (AID 485273). Conditions: UBC13 polyubiquitin chain formation, at 20 µM, stronger effect = higher value.
For `C=CCN(CC=C)CCOc1ccccc1[N+](=O)[O-]`, the inhibition is 3.5%.
Next, `COc1ccc2sc(N(CCCN(C)C)C(=O)c3ccc(S(=O)(=O)N(C)C4CCCCC4)cc3)nc2c1`: 15.5%.
Regarding `COc1ccc(N2CCN(C(=O)CNC(=O)c3ccc(C(C)(C)C)cc3)CC2)cc1`, the inhibition was 12.3%.
Next, `COc1ccc(-n2nnnc2-c2nc3ccccc3s2)cc1`: 53.4% (active); `O=C(Nc1ccc(S(=O)(=O)Nc2nccs2)cc1)c1cc(-c2ccncc2)nc2ccccc12`: -11.2%; `S=C(Cc1ccc(Cl)cc1)N1CCOCC1`: 4.3%.
Next, `CC1(C)Cc2ccccc2-c2[nH]c(=S)[nH]c(=O)c21`: 62.2% (active).
The result for `CN(C)/C=C/c1c(C#N)c(=O)ncn1Cc1ccccc1` reads -4.7%; that for `Cc1sc2ncnc(N3CCC(C(=O)Nc4ccc(F)cc4Cl)CC3)c2c1C`, 17.7%.
Turning to `CC(=O)NCCNC(=O)c1cc(-c2cccc3ccccc23)nc2ccccc12`, the inhibition was 8.4%.
Next, `CCN(CC(=O)Nc1ccc(OC)cc1)C(=O)c1ccc(Cl)c(S(=O)(=O)N2CCCC2)c1`: 8.9%; `C#CCOCCOCCOCCNc1nc(N2CCN(C(=O)C([C@@H](C)CC)n3cc(C(N)COC(=O)C(F)(F)F)nn3)CC2)nc(N2CCN(C(=O)[C@H](CCCCN)n3cc(C(N)CC(C)C)nn3)CC2)n1` (stereo partly drawn): 108% (active).
Next, `N[C@@H](Cc1ccccc1)C(=O)N1CCC(C(=O)NCC(=O)Nc2ccc(F)cc2)CC1`: -7.5%; `CCOC(=O)C1CCN(Cc2coc3ccc(Cl)cc3c2=O)CC1`: -15.5%.
`O=C(Nc1ccc([N+](=O)[O-])cc1)OCCc1ccccn1`: the inhibition was -7.9%.
The result for `COc1ccnc2c1c(=O)n(Cc1cccc(F)c1)c(=O)n2C` reads 48.2% (active); that for `CCn1ccnc1CN1CCCC(C(=O)c2ccc3c4c(cccc24)CC3)C1` (stereo not drawn), 19.1%; that for `COCc1cc(=O)[nH]c2cc(NC(=O)C(F)(F)F)c(C)cc12`, 8.5%.
Next, `O/N=C(\C[n+]1ccccc1)c1ccc(Br)cc1`: -4.7%; `c1ccc(CCC2=NCCn3cccc32)cc1`: -3.6%.
The result for `N#CCCn1ncc2ccccc21` reads 0.9%.
For the molecule `C/C(=N\NC(=O)OC(C)(C)C)c1ccc[nH]1`, the inhibition was 0.6%.
Next, `O=C1CCNCCN1[C@H](CO)Cc1ccccc1`: -4.8%; `COc1ccc(C=C(C#N)C#N)c(CSc2ccccn2)c1`: 3.1%; `NC(N)=N/N=C/c1ccc(OCc2ccc(Cl)cc2Cl)cc1`: 108% (active).
Next, `COc1cccc(/C=C2\Sc3ccc(C(=O)NCC4CCCO4)cc3N(C)C2=O)c1` (stereo not drawn): -7.4%.
As for `C#CCOCCOCCOCCNc1nc(N2CCN(C(=O)[C@H](CO)n3cc([C@@H](N)C(C)C)nn3)CC2)nc(N2CCN(C(=O)[C@H](CCC(=O)O)n3cc([C@@H](N)[C@H](C)CC)nn3)CC2)n1`, the inhibition was 8.2%.
Consider `COc1ccc(C)cc1NC(=S)Nc1ccccc1SC`, for which the inhibition was -7.3%.
The result for `CCOCCCNC(=O)C(=O)NCCCOCC` reads -2.5%; that for `C#CCOCCOCCOCCNc1nc(N2CCN(C(=O)CCCCCCCCCCNC(=O)Cn3cc(CCCCCN)nn3)CC2)nc(N2CCN(C(=O)CCCCCCCCCCNC(=O)[C@H](CO)n3cc(CCCSC)nn3)CC2)n1`, 128% (active).
The result for `CCN(CC(=O)NCc1cccs1)C(=O)c1ccccc1F` reads -3.4%; that for `CC(C)c1ccccc1OCC(O)CN(CC(O)COc1cccc2ccccc12)C(C)C` (stereo not drawn), 10.8%.
The result for `CNc1nc(Nc2ccc(C)c(Cl)c2)nc(N)c1[N+](=O)[O-]` reads 9.3%; that for `Cn1c(C(=O)NCCc2ccsc2)cc2c(=O)n(C)c3ccccc3c21`, 20.8%.
Take `Cc1nc(N2CCOCC2)c2c(C)c(C(=O)Nc3ccc(C(F)(F)F)cc3)sc2n1`: the inhibition is 5.6%.
The result for `COc1cccc(Cn2cnc3c([N+](=O)[O-])c(C)c(C)cc32)c1` reads 60.4% (active); that for `CCCC[C@@H]1CN=C(N)N1CCCC`, -4.4%; that for `COc1ccc2sc(-c3ccc(S(C)(=O)=O)cc3)c(-c3ccc(C(N)=O)cc3)c2c1`, 38.5%.
As for `CC(=O)N1CCC(N(C(=O)Nc2ccc(Cl)cc2)C(C)C)CC1`, the inhibition was -2.5%.
As to `Cc1ccc(NC(=O)c2cc([N+](=O)[O-])ccc2Cl)c(O)c1`, the inhibition is 2.4%.
Next, `Cc1cccc2c(=O)n3c(nc12)CCCCC3`: 6.4%; `Cn1c(C(=O)NCCCN2CCN(c3cccc(Cl)c3)CC2)cc2c(=O)n(C)c3ccccc3c21`: 49.9% (active).
The result for `CCCc1cc(=O)[nH]c2nnc(SCC(=O)Nc3nnc(SCC)s3)n12` reads -15.5%.
Next, `CNC(=O)c1sc(Nc2ccc(OCc3ccccc3)cc2)nc1C`: 6.9%.
In the case of `C#CCOCCOCCOCCNc1nc(N2CCN(C(=O)[C@H](CCC(=O)O)n3cc(C(N)CO)nn3)CC2)nc(N2CCN(C(=O)[C@H](CCCCN)n3cc(C(N)[C@H](C)CC)nn3)CC2)n1` (stereo partly drawn), the inhibition was 5.8%.
Next, `Cc1cccc(-n2cnc(C(=O)Nc3cccnc3)c2)n1`: -3.6%; `COc1ccccc1C(=O)Nc1ccc(Nc2ccccc2)cc1`: 7.8%.
The result for `O=C(NC(=O)c1cc(OCC(F)(F)F)ccc1OCC(F)(F)F)Nc1ccccc1` reads 2.9%; that for `C#CCOCCOCCOCCNc1nc(N2CCN(C(=O)C(Cc3ccc(O)cc3)n3cc(C(N)CC(C)C)nn3)CC2)nc(N2CCN(C(=O)C(Cc3ccc(O)cc3)n3cc(C(N)C(C)CC)nn3)CC2)n1` (stereo not drawn), 45.5% (active).
In the case of `CCCC(=O)N(CCN1CCOCC1)c1nc2ccc(OCC)cc2s1`, the inhibition is -2.6%.
Next, `CCC1CCC/C1=N\NC(=O)c1ccc(Cl)cc1` (stereo not drawn): 6.6%; `C#CCOCCOCCOCCNc1nc(N2CCN(C(=O)[C@H](CCC(=O)O)n3cc(C(N)CO)nn3)CC2)nc(N2CCN(C(=O)[C@H](CCCCN)n3cc(C(N)CC(C)C)nn3)CC2)n1` (stereo partly drawn): -3.6%; `CCCc1cc(=S)n2c([nH]c3ccccc32)c1C#N`: -11.8%.
Next, `COc1ccc(C(CNC(=O)c2ccc(S(=O)(=O)Nc3ccccc3F)cc2)N(C)C)cc1` (stereo not drawn): 94.8% (active); `O=C(CCn1c(=O)oc2ccccc21)Nc1ccon1`: -0.5%.
Next, `O=C(CN1C(=O)CCC1=O)Nc1ccc(S(=O)(=O)N2CCOCC2)cc1`: 0.4%.
Regarding `Cc1ccccc1CCNC(=O)C1CCC(=O)N(Cc2ccc(Cl)cc2)C1` (stereo not drawn), the inhibition was 1.4%.
Next, `CCOC(=O)c1[nH]cnc1C(=O)Nc1ccccc1C`: -4.7%.
The result for `CCc1c(C)nc(SCC(=O)NC2CCCC2)[nH]c1=O` reads -1.8%.
The result for `Cc1cccc(NC(=O)c2cccc(S(=O)(=O)N3CCCC3)c2)n1` reads 2.6%; that for `CCOC(=O)CNC(=O)CN1C(=O)CCSc2ccccc21`, 8.8%; that for `COC(=O)c1ccc(CNC(=O)c2ccc3oc(C(C)C)nc3c2)cc1`, -8.3%.
`Cc1cc(C)n(CC(O)CN(c2ccccc2)S(=O)(=O)c2ccc3ccccc3c2)n1` (stereo not drawn): the inhibition was -8.5%.
The result for `O=C(N/N=C/c1ccccn1)c1ccc(S(=O)(=O)N2CCCCCC2)cc1` reads -2.2%; that for `OCC1(CCOc2ccccc2)CCN(Cc2cn[nH]c2-c2ccccc2)CC1`, 2.5%.
Next, `O=C(CNC(=O)Cc1ccccc1)NCC(=O)OCC(=O)c1ccccc1Cl`: 12%; `O=C(/C=C/c1cccc([N+](=O)[O-])c1)OCC(=O)N1CCOCC1`: -13.5%; `S=c1nc2ccccc2c2nc(-c3cccnc3)[nH]n12`: 58.9% (active).
Next, `COCCCNC(=O)Cn1cc(C(=O)C2CC2)c2ccccc21`: 11.8%.
On to `CC[n+]1cc(C)ccc1/C=C/c1ccc(N(C)C)cc1`, for which the inhibition is -286%.
As to `O=C1c2cccc3cccc(c23)C(=O)N1CCCCCc1n[nH]c(=S)o1`, the inhibition was -1.2%.
The result for `OC(CNCCc1ccc(Cl)cc1Cl)COc1ccccc1` (stereo not drawn) reads 23%; that for `C=CCn1c(SCc2ccc(Cl)c(Cl)c2)nnc1C(CO)NC(=O)c1ccc(OC)cc1` (stereo not drawn), 15.9%.
The result for `CCCCn1c(N)c(N(CCOC)C(=O)c2cccc(OCc3ccccc3)c2)c(=O)[nH]c1=O` reads 0.1%.
Next, `O=C(Nc1ccccc1N1CCOCC1)c1ccc(OCc2cscn2)cc1`: 0.6%.
As to `C#CCOCCOCCOCCNc1nc(N2CCN(C(=O)[C@H](Cc3ccc(O)cc3)n3cc(C(N)CC(C)C)nn3)CC2)nc(N2CCN(C(=O)[C@H](CCC(=O)O)n3cc(C(N)[C@H](C)CC)nn3)CC2)n1` (stereo partly drawn), the inhibition was -7.8%.
The result for `CC(C)n1cnc2c(Nc3cccc(Cl)c3)nc(N(CCO)CCCO)nc21` reads 64.8% (active); that for `O=C(c1ccc[nH]c1=S)N1CCN(S(=O)(=O)c2ccc(Br)cc2Cl)CC1`, 1.2%; that for `CCOC(=O)[C@H]1[C@H]2COc3cc(OC)ccc3[C@@H]2N2C(=O)N(c3ccc(Br)cc3)C(=O)[C@@]12C`, -15%.
As for `OCCN(Cc1ccccc1)Cc1ccc(Cl)cc1`, the inhibition is 5.2%.
The result for `CCCCNc1nc2c(c(=O)n(C)c(=O)n2C)n1Cc1cccc(OC)c1` reads 21.5%.
The result for `COc1ccc(-c2sc3ccccc3c2-c2ccc(OCCN3CCOCC3)cc2)cc1` reads 54.3% (active); that for `CCOc1ccc(Nc2nc(Cc3nnc(SCC(=O)c4ccc(C)cc4)o3)cs2)cc1`, 1.3%; that for `Cc1ccc(C(C(=O)NCC2CCCO2)N(C(=O)c2snc(C(N)=O)c2N)c2ccc(C(C)C)cc2)o1` (stereo not drawn), 45.7% (active).
The result for `COc1ccc(C2=NN(c3nc4ccccc4s3)C(=O)C2)cc1` reads -13.1%; that for `CCOCCCNS(=O)(=O)Cc1ccccc1`, -13.7%.
Turning to `CC(C)(C)c1nnc(N/N=C/c2ccc(O)cc2)n(N)c1=O`, the inhibition was -10.3%.
The result for `C#CCOCCOCCOCCNc1nc(N2CCN(C(=O)CCCCCCCCCCNC(=O)[C@H](CCCCN)n3cc(C)nn3)CC2)nc(N2CCN(C(=O)CCCCCCCCCCNC(=O)[C@H](CO)n3cc(CCCSC)nn3)CC2)n1` reads 121% (active); that for `CCCN(C(=O)CSc1nnc(N)s1)c1c(N)n(Cc2ccccc2)c(=O)[nH]c1=O`, 0.1%.
The result for `O=C(Nc1nnc(-c2ccccc2)o1)c1cc(-c2cccs2)nc2ccccc12` reads -31.4%; that for `COCCCNC(=O)CC1C[C@H](C(=O)N2CCCCC2)[C@@]2(CCc3ccccc3)c3[nH]c4ccccc4c3CCN2C1=O` (stereo partly drawn), 14%; that for `O=C(CCCCCn1c(=O)[nH]c2ccccc2c1=O)NCCc1c[nH]c2ccccc12`, 58.3% (active).
Next, `CCn1cc(C(=O)NCC(=O)NC(C)(C)CO)c(=O)c2cc3c(cc21)OCO3`: 3.5%.
`CN(C(=O)CN(CCO)CC(=O)N(C)C(C)(C)Cc1ccccc1)C(C)(C)Cc1ccccc1`: the inhibition was 57.3% (active).
The result for `NCC(=O)c1cccc2ccc[n+]([O-])c12` reads -7.7%; that for `CCCCN(CCCC)CCC(O)c1cc2c(Cl)cc(Cl)cc2c2cc(C(F)(F)F)ccc12` (stereo not drawn), 51.7% (active).
Next, `C#CCOCCOCCOCCNc1nc(N2CCN(C(=O)[C@H](CCCN=C(N)N)n3cc(C(N)[C@@H](C)CC)nn3)CC2)nc(N2CCN(C(=O)[C@H](CO)n3cc([C@@H](N)C(C)C)nn3)CC2)n1` (stereo partly drawn): 33.1%; `COc1ccccc1C(=O)N(C1=NC(C)CS1)c1ccc(Cl)cc1` (stereo not drawn): 1.5%.
